Experimental data as given in PubChem BioAssay AID624256 (NMMLSC, 2012).
Screen size: about 360,000 compounds; about 3,700 (1%) were called active. Inconclusive results (about 2%) are left out.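 The calls were made as follows: active = normalized GFP-positive differentiation at or above the plate's own cutoff, the solvent-only control mean plus 3 SD; inconclusive = no clear call, values can overlap the other calls; inactive = the rest.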 The entries come from a sample that favours actives as a whole.

Assay: induction of myeloid progenitor differentiation, primary screen, cell-based, flow cytometry, MLPCN library (AID 624256);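 as to GFP+ MAC1+ double positive: cells exposed to compound for four days before flow analysis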;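 as to normalized GFP-positive differentiation: cells exposed to compound for four days before flow analysis; 0% = DMSO wells and 100% = fulvestrant positive control at 5 µM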
Conditions: ER-HoxA9 myeloid progenitors, lysozyme-GFP differentiation, at 10 µM; GFP+ MAC1+ double positive: measured here: differentiation confirmed by MAC1 staining, stronger effect = higher value; normalized GFP-positive differentiation: stronger effect = higher value

| SMILES | GFP+ MAC1+ double positive | outcome | normalized GFP-positive differentiation |
| --- | --- | --- | --- |
| Cc1ccc(NC(=O)CCC(=O)c2ccc(Br)cc2)cc1 | 0.4% | inactive |  |
| O=C(Cc1c(O)c2ccccc2[nH]c1=O)NCc1ccccc1 | 0.1% | inactive |  |
| Cc1ccc2nc(-c3ccco3)c(Cc3cccc(Cl)c3)n2c1 | 0.9% | inactive |  |
| COCOc1cccc(CN2CCC(C)(Oc3ccc(SC)cc3)C2)c1 (centres undefined) | 0.7% | inactive |  |
| CN(C)c1ccc(C=C2C(=O)OC3(CCCC3)OC2=O)cc1 | 0.1% | inactive |  |
| CCOc1ccc(-n2c(SCC(=O)Nc3cc(C(=O)O)ccc3Cl)nc3ccccc3c2=O)cc1 | 1.1% | inactive |  |
| CC(=O)C1=CCC(c2ccccc2)N(S(=O)(=O)c2ccc(C)cc2)C1 (centres undefined) | 1.6% | inactive |  |
| CN(C(=O)c1cccc([N+](=O)[O-])c1)c1ccccc1C(=O)NCc1ccccc1 | 2.5% |  | 45.3% (active) |
| CCOc1cc(-c2nc3cc(C)ccn3c2NCC2CCCO2)ccc1O (centres undefined) | 0.6% | inactive |  |
| CCCN1C2=C(C(=O)CCC2)C(c2ccc(O)c(Br)c2)C2=C1CCCC2=O | 3.4% |  | 78.6% (active) |
| c1ccc2c(c1)CSc1sccc1C2=C1CCNCC1 | 4.3% |  | 87.9% (active) |
| O=C(NC1CCCC1)C1c2ccccc2OCC(=O)N1CC(F)(F)F (centres undefined) | 0.5% | inactive |  |
| Clc1cccc(Cc2c(-c3cccc(Cl)c3)nc3ccc(Cl)cn23)c1 | 0.4% | inactive |  |
| COc1cccc(NC(=S)C(C#N)=C2N(C)c3ccccc3N2C)c1 | 0.3% | inactive |  |
| O=S1(=O)CCN2C(=N1)SC1=C2CCN(Cc2ccccc2)C1 | 0.5% | inactive |  |
| COc1cccc(OC)c1C(=O)NC(=S)NCc1ccco1 | 0.3% | inactive |  |
| Cc1ccc(CN2CC(N3CCC(Cc4ccccc4)CC3)CS2(=O)=O)cc1 (centres undefined) | 1.6% | inactive |  |
| O=C1NC(O)CCN1C1CC(O)C(CO)O1 (centres undefined) | 1.3% | inactive |  |
| O=C(COC(=O)c1ccc(O)cc1O)NC(=O)c1ccccc1 | 0% | inactive |  |
| COc1cc(N=Cc2c(O)c3ccccc3oc2=O)c(OC)cc1Cl | 12% |  | 239% (active) |
| CCOC(=O)[C@]12CCCC=C1N(CCC1=CCCCC1)C(=O)[C@H](CC(=O)N1CCOCC1)C2 | 4.8% | inactive |  |

| SMILES | GFP+ MAC1+ double positive | outcome | normalized GFP-positive differentiation |
| --- | --- | --- | --- |
| CN(CC(=O)Nc1ccc(Cl)c(C(F)(F)F)c1)C(=O)CCC(=O)c1ccccc1 | 1% | inactive |  |
| COc1ccc(CNC(=O)c2nnn(CC(=O)Nc3cc(C)cc(C)c3)c2N)cc1 | 0.5% | inactive |  |
| N#Cc1c(C(F)(F)F)cc(-c2ccccc2)nc1SCC(=O)N1CCOCC1 | 1.4% | inactive |  |
| COc1cc(N=Cc2c(O)[nH]c3ccccc23)cc(OC)c1OC | 16.7% |  | 15.8% (active) |
| Cc1ccc(C(=O)Nc2ncccc2C)cc1S(=O)(=O)N1CCOCC1 | 0.8% | inactive |  |
| CC(C)(C)C1C/C(=C/c2ccco2)C(=O)/C(=C/c2ccco2)C1 (centres undefined) | 0.5% |  | 92.8% (active) |
| O=C1OCCOC2CCCc3oc(-c4ccccc4)c1c32 (centres undefined) | 0.1% | inactive |  |
| Cc1ccc(Nc2cc(C)nc3c(C)ccc([N+](=O)[O-])c23)cc1 | 8.4% |  | 156% (active) |
| CCC(=O)c1ccc(OCC(=O)OCC(=O)NC2CCCCCC2)cc1 | 1.4% | inactive |  |
| Cc1ccc(-c2nc(C#N)c(NCCCn3ccnc3)o2)cc1 | 2.5% |  | 10.9% (active) |
| c1ccc2c(CCN3CCNC[C@H]3Cc3cccc4ccccc34)cccc2c1 | 6% | inactive |  |
| Cc1cccc(-c2cnc(C(O)c3ccc4ccccc4c3)[nH]2)c1 (centres undefined) | 0.2% | inactive |  |
| CSCCC(NS(=O)(=O)c1ccc(C)cc1)C(=O)N1CCCC1 (centres undefined) | 1.3% | inactive |  |
| CN(C)c1cccc(NC(=O)c2ccc(-c3ccc(F)c(F)c3)c3ccoc23)c1 | 1.3% | inactive |  |
| Cc1ccc(C)c(C(O)c2ncc(-c3cccc4ccccc34)[nH]2)c1 (centres undefined) | 0.8% | inactive |  |
| CC(=O)c1c(C)[nH]c(C(=O)NCc2ccc(C)cc2)c1C | 1.3% | inactive |  |
| Cc1cc(=O)oc(C)c1C(=O)NCCN(C)Cc1ccccc1 | 0.6% | inactive |  |
| O=C(CN1CCN(C(=O)c2ccco2)CC1)Nc1ccc(Cl)c(C(F)(F)F)c1 | 0.9% | inactive |  |
| N#C/C(=C/c1ccc(N2CCCCC2)o1)C(=O)NCCc1c[nH]c2ccccc12 | 3.1% |  | 118% (active) |
| O=C(Cc1ccc(-c2ccccc2)cc1)NC(c1ccccc1)c1ccccc1 | 0.3% | inactive |  |
| COC(=O)[C@]12CCCCC=C1N(Cc1ccc3c(c1)OCO3)C(=O)[C@H](CC(=O)N1CCOCC1)C2 | 1.1% | inactive |  |
